Measurements: PubChem BioAssay (Tox21)
Values joined by “and” are separate entries in the source; they are usually repeats but may differ in a detail not shown here. Equal entries are not always repeated. Inconclusive results are not listed. Where a structure was tested more than once in an assay, its records may differ in their call. Active and inactive are the calls of the source. Unless noted, the call rests on the fitted dose curve; in most records, active means well fitted curve in the direction sought with a large enough effect in the repeat runs; inconclusive means weak or mixed curves; inactive means no such curve, though single readings can be large; an effect the other way counts as inactive or inconclusive.

How the values were obtained:
[1] = qHTS assay to identify small molecule antagonists of the estrogen receptor alpha (ER-alpha) signaling pathway using the BG1 cell line in the presence of 0.1 nM 17-beta-estradiol - cell viability counter screen (AID 1259241); further: nearly all actives have a fitted effect of over 40% in size
Outline: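 In this screen, hormone-deprived VM7Luc4E2 cells were seeded at 4,000 per well, dosed with compound and 0.1 nM estradiol final, and incubated 22 hr at 37C and 5% CO2; fluorogenic live-cell protease signal reported viability.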

[2] = qHTS assay to identify small molecule antagonists of the androgen receptor (AR) signaling pathway using the MDA cell line in the presence of 0.5 nM R1881 - cell viability counter screen (AID 1259242); further: nearly all actives have a fitted effect of over 45% in size; further: potency means the concentration at half of the fitted maximal effect
Outline: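 Counter screen for cytotoxicity run in the same wells as the AR antagonist reporter screen: MDA-kb2 cells were treated 16 hr with test compounds and 0.5 nM R1881, then live-cell protease activity was measured by fluorescence.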

[3] = target: Androgen receptor (Homo sapiens) (UniProt P10275); experiment: qHTS assay to identify small molecule antagonists of the androgen receptor (AR) signaling pathway using the MDA cell line in the presence of 0.5 nM R1881 (AID 1259243); further: nearly all actives have a fitted effect of over 50% in size; further: potency means the concentration at half of the fitted maximal effect
Outline: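 Luciferase luminescence is the read-out: compounds are tested for suppressing 0.5 nM R1881-driven MMTV reporter activity in MDA-kb2 cells after 16 hr at 37C.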

[4] = target: Estrogen receptor (Homo sapiens) (UniProt P03372); experiment: qHTS assay to identify small molecule antagonists of the estrogen receptor alpha (ER-alpha) signaling pathway using the BG1 cell line in the presence of 0.1 nM 17-beta-estradiol (AID 1259244); further: nearly all actives have a fitted effect of over 50% in size; further: potency means the concentration at half of the fitted maximal effect
Outline: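 Cells: VM7Luc4E2, endogenous ER-alpha, 4x ERE-luc stable. Pre-culture 5 d, phenol red-free, charcoal-stripped FBS. Plated 24 h, compound + E2 0.1 nM final, 22 h 37C/5% CO2. Readout ONE-Glo luminescence.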

[5] = qHTS assay to identify small molecule HDAC inhibitors (AID 1259364); further: top concentration of the series differs between compounds; nearly all actives have a fitted effect of over 45% in size
Outline: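 Luminescence from a cell-permeant luminogenic class I/II HDAC substrate reports endogenous deacetylase activity in intact HCT-116 cells treated with compounds for 2 h.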

[6] = qHTS assay to identify small molecule HDAC inhibitors - cell viability counter screen (AID 1259365); further: nearly all actives have a fitted effect of over 50% in size; further: potency means the concentration at half of the fitted maximal effect; on activity change, negative = cytotoxicity: series mostly up to about 92 µM
Outline: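 Measured quantity is CellTiter-Glo luminescence from wild-type HCT-116 cells after compound incubation of 2hr at 37C, 5% CO2; reagent developed 30min at room temperature.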

[7] = qHTS assay to identify small molecule agonists of the sonic hedgehog signaling (Shh) pathway - cell viability counter screen (AID 1259366); further: nearly all actives have a fitted effect of over 50% in size; further: potency means the concentration at half of the fitted maximal effect
Outline: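 In quantitative high-throughput format, 3T3 Gli1-Luc cells were exposed to compounds for 24hr and multiplexed for viability using CellTiter-Fluor, incubated 1hr at 37C before the fluorescence read.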

[8] = qHTS assay to identify small molecule antagonists of the sonic hedgehog signaling (Shh) pathway - cell viability counter screen (AID 1259367); further: nearly all actives have a fitted effect of over 55% in size; further: potency means the concentration at half of the fitted maximal effect
Outline: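 NIH/3T3-derived Gli1-Luc reporter cells (2,000 per well) rested 4 hr at 37 C, then received DMSO compounds plus conditioned medium. After 23 hr of treatment, CellTiter-Fluor was added for 1 hr at 37C and fluorescence read.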

[9] = qHTS assay to identify small molecule agonists of the sonic hedgehog signaling (Shh) pathway (AID 1259368; calls by dose curve;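 further: NIH/3T3-derived 3T3Gli1-Luc cells carrying a stable Gli1-driven firefly luciferase reporter; series mostly up to about 92 µM; nearly all actives have a fitted effect of over 15% in size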)
Outline: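 3T3Gli1-Luc (NIH/3T3 clone, stable Gli1-Luc); 4 hr pre-incubation, then cpd in DMSO 24 hr, 37 C/5% CO2; luciferase reagent 30 min RT; luminescence.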

[10] = qHTS assay to identify small molecule phospholipidosis (PLD) inducers (AID 1259344; active means well fitted curve in the direction sought with a large enough effect; an effect the other way counts as inactive or inconclusive)
Outline: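 HepG2 cells on collagen I, attached 4 h at 37 C, were co-treated with compound and LipidTOX Red dye for 24 h at 37 C, then fixed with paraformaldehyde plus Hoechst 33342 and imaged by high-content microscopy for phospholipid accumulation.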
On the % scale 0 is the no-effect control and ±100 the full control effect.

Sequence of Estrogen receptor (Homo sapiens) (P03372 whole entry, looked up): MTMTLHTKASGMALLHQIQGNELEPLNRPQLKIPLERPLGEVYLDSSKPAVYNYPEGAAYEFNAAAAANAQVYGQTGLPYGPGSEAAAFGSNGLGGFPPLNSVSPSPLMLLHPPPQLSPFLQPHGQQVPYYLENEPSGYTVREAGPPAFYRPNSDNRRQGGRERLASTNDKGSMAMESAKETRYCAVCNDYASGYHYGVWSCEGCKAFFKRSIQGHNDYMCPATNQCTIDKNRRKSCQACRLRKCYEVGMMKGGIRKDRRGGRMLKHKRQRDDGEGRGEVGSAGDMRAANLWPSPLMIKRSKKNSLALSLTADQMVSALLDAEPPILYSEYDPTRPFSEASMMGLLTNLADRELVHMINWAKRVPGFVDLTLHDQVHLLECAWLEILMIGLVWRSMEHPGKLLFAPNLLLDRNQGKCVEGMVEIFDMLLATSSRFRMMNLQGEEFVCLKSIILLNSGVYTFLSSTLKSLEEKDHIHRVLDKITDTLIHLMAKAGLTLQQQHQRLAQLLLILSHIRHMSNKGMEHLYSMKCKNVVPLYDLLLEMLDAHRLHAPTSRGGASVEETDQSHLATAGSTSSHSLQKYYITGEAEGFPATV
Sequence of Androgen receptor (Homo sapiens) (P10275 whole entry, looked up): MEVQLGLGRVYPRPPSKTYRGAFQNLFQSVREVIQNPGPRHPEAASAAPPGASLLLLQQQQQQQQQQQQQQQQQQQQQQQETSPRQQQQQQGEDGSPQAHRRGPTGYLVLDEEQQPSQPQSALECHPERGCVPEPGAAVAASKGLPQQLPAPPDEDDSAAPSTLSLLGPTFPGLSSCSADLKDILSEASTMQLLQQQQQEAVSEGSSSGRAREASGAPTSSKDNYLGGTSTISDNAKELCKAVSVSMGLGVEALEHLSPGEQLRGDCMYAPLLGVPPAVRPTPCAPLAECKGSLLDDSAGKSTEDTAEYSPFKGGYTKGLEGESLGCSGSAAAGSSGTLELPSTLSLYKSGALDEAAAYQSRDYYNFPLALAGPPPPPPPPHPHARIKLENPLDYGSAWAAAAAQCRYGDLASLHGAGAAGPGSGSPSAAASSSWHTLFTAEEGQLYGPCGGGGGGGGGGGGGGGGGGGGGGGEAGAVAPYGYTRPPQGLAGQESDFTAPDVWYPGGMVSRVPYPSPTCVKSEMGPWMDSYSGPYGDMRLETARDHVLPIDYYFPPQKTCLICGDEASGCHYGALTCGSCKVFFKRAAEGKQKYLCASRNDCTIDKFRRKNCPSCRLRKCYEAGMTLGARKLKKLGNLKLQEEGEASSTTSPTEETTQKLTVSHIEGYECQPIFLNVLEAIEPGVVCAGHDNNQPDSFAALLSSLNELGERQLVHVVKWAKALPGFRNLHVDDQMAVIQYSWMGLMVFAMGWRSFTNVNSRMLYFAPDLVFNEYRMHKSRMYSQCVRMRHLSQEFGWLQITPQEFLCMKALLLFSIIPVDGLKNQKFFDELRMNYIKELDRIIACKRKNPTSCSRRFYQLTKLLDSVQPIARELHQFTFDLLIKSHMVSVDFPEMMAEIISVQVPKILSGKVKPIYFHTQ

COCc1cnc(C2=NC(C)(C(C)C)C(=O)N2)c(C(=O)O)c1 (stereo not drawn)
inactive: Potency [1] | Potency [2] | Potency [3] | Potency [4] | Potency [5] | Potency [6] | Potency [7] | Potency [8] | Potency [9]

CCOC(=O)c1cncn1C(C)c1ccccc1 (stereo not drawn)
inactive: Potency [1] | Potency [2] | Potency [4] | outcome [10] | Potency [5] | Potency [6] | Potency [7] | Potency [8] | Potency [9]

CN1C(=O)CN=C(c2ccccc2)c2cc([N+](=O)[O-])ccc21
inactive: Potency [1] | Potency [2] | Potency [3] | Potency [4] | outcome [10] | Potency [5] | Potency [6] | Potency [7] | Potency [8] | Potency [9]

CCC1(C2=NCCN2)Cc2ccccc2O1 (stereo not drawn)
inactive: Potency [1] | Potency [2] | Potency [3] | Potency [4] | outcome [10] | Potency [5] | Potency [7] | Potency [8] | Potency [9]

C=C(Cl)Cl
inactive: Potency [1] | Potency [2] | Potency [3] | Potency [4] | Potency [5] | Potency [6] | Potency [7] | Potency [8] | Potency [9]

CN[C@@H](C)[C@H](O)c1ccccc1
inactive: Potency [1] | Potency [2] | Potency [4] | outcome [10] | Potency [5] | Potency [6] | Potency [7] | Potency [8]

O=C(Cl)OCCOCCOC(=O)Cl
inactive: Potency [1] | Potency [2] | Potency [3] | Potency [4] | Potency [5] | Potency [6] | Potency [7] | Potency [8]

O=C(N[C@H]1CN2CCC1CC2)c1ccc2c(c1)OCCO2
inactive: Potency [1] | Potency [2] | Potency [3] | Potency [5] | Potency [8] | Potency [9]

C[C@H](N)[C@H](O)c1ccc(O)c(O)c1
inactive: Potency [1] | Potency [2] | Potency [4] | outcome [10] | Potency [5] | Potency [6] | Potency [7] | Potency [8] | Potency [9]

CCOC(=O)NC(O)C(Cl)(Cl)Cl (stereo not drawn)
inactive: Potency [1] | Potency [2] | Potency [4] | outcome [10] | Potency [5] | Potency [6] | Potency [7] | Potency [8] | Potency [9]

O=P(OCC(Br)CBr)(OCC(Br)CBr)OCC(Br)CBr (stereo not drawn)
inactive: Potency [1] | Potency [2] | Potency [5] | Potency [6] | Potency [9]
active: Potency [3] 31 µM and 51.7 µM

CCCCC1C(=O)NC(=O)N(C2CCCCC2)C1=O (stereo not drawn)
inactive: Potency [1] | Potency [2] | Potency [4] | outcome [10] | Potency [5] | Potency [6] | Potency [7] | Potency [8] | Potency [9]

CCOP(=S)(S)OCC
inactive: Potency [1] | Potency [2] | Potency [3] | Potency [4] | Potency [5] | Potency [6] | Potency [9]

CCCC(C)(COC(N)=O)COC(=O)NC(C)C (stereo not drawn)
inactive: Potency [1] | Potency [2] | Potency [4] | outcome [10] | Potency [5] | Potency [6] | Potency [7] | Potency [8] | Potency [9]

O=C(O)c1ccc(=O)[nH]c1
inactive: Potency [1] | Potency [2] | Potency [3] | Potency [4] | Potency [5] | Potency [6] | Potency [7] | Potency [9]

C#CC(O)(C=CCl)CC (stereo not drawn)
inactive: Potency [1] | Potency [2] | Potency [3] | Potency [4] | Potency [5] | Potency [6] | Potency [7] | Potency [8] | Potency [9]

FC(F)OC(F)(F)C(F)Cl (stereo not drawn)
inactive: Potency [1] | Potency [2] | Potency [3] | outcome [10] | Potency [5] | Potency [6] | Potency [7] | Potency [9]

COc1ccc2c(c1OC)C(=O)O[C@H]2[C@@H]1c2cc3c(cc2CCN1C)OCO3
active: Potency [7] 5.96 µM | Potency [8] 5.96 µM
inactive: Potency [1] | Potency [2] | Potency [3] | outcome [10] | Potency [5] | Potency [6] | Potency [9]

Nc1c(Br)cc(Br)c2c1C(=O)c1ccccc1C2=O
inactive: activity change, negative = cytotoxicity [1] -0.0291% [at 19 µM] | viability change, negative = cytotoxic [2] 2.34% [at 19 µM] | activity, negative = inhibition [3] -15.1% [at 19 µM] | activity change, negative = inhibition [4] 16.5% [at 19 µM] | activity change, negative = inhibition [5] -14.9% [at 19 µM] | viability change, negative = cytotoxic [8] -3.04% [at 19 µM] | activity change [9] 9.18% [at 18.9 µM, stronger effect = higher value]

COc1cc(CC#N)cc(OC)c1OC
inactive: Potency [1] | Potency [2] | Potency [3] | Potency [4] | Potency [5] | Potency [6] | Potency [7] | Potency [8] | Potency [9]

CCCCCCCCCCCC[N+](C)(C)CCOc1ccccc1
active: Potency [7] 24.3 µM | Potency [8] 48.6 µM
61.1 µM (active) and inactive: Potency [6]
54.5 µM (active) and inactive: Potency [4]
48.6 µM (active) and inactive: Potency [2]
inactive: Potency [1] | outcome [10] | Potency [5] | Potency [9]

CC(=O)NNc1ccccc1
inactive: Potency [1] | Potency [2] | Potency [3] | Potency [5] | Potency [6] | Potency [7]

CC(C)(C)NCC(O)c1ccccc1Cl (stereo not drawn)
inactive: Potency [1] | Potency [2] | Potency [4] | outcome [10] | Potency [5] | Potency [6] | Potency [7] | Potency [8] | Potency [9]

CCC(=O)O[C@@H]1C=C2CCC3C(CCC4(C)C3CC[C@@H]4OC(=O)CC)C2CC1 (stereo partly drawn)
inactive: Potency [1] | Potency [2] | Potency [3] | Potency [4] | Potency [5] | Potency [6] | Potency [9]

O=C(O)CCCOc1ccc(Cl)cc1Cl
inactive: Potency [1] | Potency [2] | Potency [3] | outcome [10] | Potency [5] | Potency [8] | Potency [9]

C[N+](C)(C)CC1CO1 (stereo not drawn)
inactive: Potency [1] | Potency [2] | Potency [3] | Potency [4] | Potency [5] | Potency [6] | Potency [8] | Potency [9]
